Screening data deposited in PubChem by National Center for Advancing Translational Sciences (NCATS).
VACV Venus inh: vaccinia inhibition (Venus reporter). Vaccinia virus Venus reporter expression, fluorescence. Potency, µM (highest dose often 36.5 µM), for the others: at the highest dose activity change, negative = inhibition, usual class: inhibitors. actives 0.46% (n = 330,000). AID 720580; calls by dose curve; tested in A549 cells; further: nearly all actives have a fitted effect of over 30% in size
Vaccinia mCherry: vaccinia inhibition (mCherry reporter); AID 720579; actives 0.63% (n = 310,000); Potency, µM (doses to about 36.5 µM), without a hit: top-dose activity change, negative = inhibition, most hits filed as inhibitors; Vaccinia virus mCherry reporter infection, fluorescence; calls by dose curve; tested in A549 cells; further: nearly all actives have a fitted effect of over 35% in size
HCV inhibitor: blocks hepatitis C virus | Huh7.5.1 HCVcc-Cre infection, luciferase reporter, 44 h | Potency, µM (series often up to 41.8 µM), inactives show top-dose activity change, negative = inhibition, most hits filed as inhibitors | actives 3.4% (n = 340,000) | AID 651820; active means well fitted inhibition curve with a large enough effect; inconclusive means small, poorly fitted or top-dose-only effect, or another doubt; inactive means no such curve, though single readings can be large or run the other way
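Cells seeded at 1,000/well and cultured 4 h, then compounds added followed by HCVcc-Cre virus (~0.5 moi). After 44 h further culture, luciferase substrate was added, plates held 15 min at room temperature, and luminescence read for 15 sec.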
The depositor's hits bear a star; i = inactive; ? = inconclusive; . = no result shown; [ ] = another dose, or the depositor's remark. This is a sample that favours compounds with a hit; in the whole collection about 3.3% have one here. On the % scale 0 is the no-effect control and ±100 the full control effect; potency means the concentration at half of the fitted maximal effect.

SMILES | VACV Venus inh | Vaccinia mCherry | HCV inhibitor
Cc1cc(C)cc(Nc2nc3ccccc3n3cnnc23)c1 | -21% | i | .
CN(CC(=O)N[C@H](CO)Cc1ccccc1)C(=O)[C@H](CCS(C)=O)NC(=O)[C@@H](N)Cc1ccc(O)cc1 (stereo partly drawn) | -2%[3.33 µM] | -8%[3.33 µM] | .
Cn1cc(CN2CCC(C3(c4ccccn4)NC(=O)N(CC4CCCO4)C3=O)CC2)c2ccccc21 (stereo not drawn) | -15% | i | .
COc1ccc(CN2CCN(S(=O)(=O)c3ccc(C)cc3)CC2)cc1OC | -13% | -20% | -11%
CC(=O)OC1CC2C(C)(C)C(O)C=C[C@@]2(C)C2CC[C@@]3(C)C(c4ccoc4)OC(=O)C4OC43[C@]12C (stereo partly drawn) | -27% | -29% | .
Cc1cc(C)c(C#N)c(SCC(=O)C(C)(C)C)n1 | -14% | -15% | 13%
O=C(c1ccccc1)c1ccc(NCCCn2ccnc2)c([N+](=O)[O-])c1 | -18% | -10% | 35µM*
CN1C(=O)C2(c3ccccc31)N(C)CC(c1ccccn1)C21SC(=S)N(Cc2ccco2)C1=O (stereo not drawn) | -19% | -21% | ?
CCOc1ccccc1C(=O)Nc1ccc(S(=O)(=O)Nc2ncccn2)cc1 | -4%[7.34 µM] | -14%[7.34 µM] | .
Cc1c(C(c2ccc(O)cc2)c2c(C)n(C)n(-c3ccccc3)c2=O)c(=O)n(-c2ccccc2)n1C | -5% | -3% | -6%
Cn1nccc1C(=O)NCC1CCC2(CCN(Cc3cccc4ncccc34)CC2)O1 (stereo not drawn) | 1% | -4% | .
CCn1c(=O)cc(SCC(=O)NCc2ccc(C)cc2)c2ccccc21 | -3% | -9% | -26%
CC(C)(C)NC(=O)CN(Cc1cccs1)C(=O)C1COc2ccccc2O1 (stereo not drawn) | . | . | 12%
CCOC(=O)Nc1ccc2nc(Sc3ccc(Cl)cc3)sc2c1 | ? | ? | 14µM*
Nc1ncnc2nc(Cl)[nH]c12 | 0% | i | .
Cn1c(=O)c2c(nc(NCCc3ccccc3)n2Cc2cccc(Br)c2)n(C)c1=O | -12% | -27% | .
COc1ccc(NC(=O)CCOc2ccccc2C)cc1S(=O)(=O)N1CCCCC1 | -9% | -16% | 11µM*
CCCN1CCC(NCc2cn(C)nc2-c2ccc(Oc3ccccc3)cc2)CC1 | . | . | 11µM*
COc1ccc(CCNC(=O)c2c([S-])n(-c3ccc(C)cc3)c3cccc[n+]23)cc1 | -13% | -18% | 11µM*
CCOc1cc(/C=N/O)ccc1OCc1ccc(F)cc1 | -22% | i | 7.1µM*
CC(C)(C)c1ccc(/C=C(\c2nc3ccccc3[nH]2)S(=O)(=O)c2ccccc2)cc1 | ? | 14µM* | 11µM*
Cc1ccc(-n2ncc3c(NCCc4ccccc4)ncnc32)cc1 | -10% | -9% | .
CCn1c(C)cs/c1=N\S(=O)(=O)c1ccccc1 | -7% | i | 18%
O=C1C(=Cc2ccc(Cl)cc2)Cc2ccccc21 | 16% | 26% | .
CCC1(C2CCN(C(=O)c3ccc(C)c(C)c3)CC2)NC(=O)N(CCc2scnc2C)C1=O (stereo not drawn) | -7% | i | .
SMILES | VACV Venus inh | Vaccinia mCherry | HCV inhibitor
Nc1nc(N)c(N=Nc2ccc(S(N)(=O)=O)cc2)c(=O)[nH]1 | -6% | i | -25%
Cc1ccc(C)c(NC(=O)CN(C)C(=O)[C@@H](NC(=O)c2ccc(C(C)(C)C)cc2)C(C)C)c1 | 14µM* | 28µM* | ?
COc1ccc(Cc2nnc(SCC(=O)Nc3ccc(N4CCOCC4)cc3)n2C)cc1 | 3% | -16% | 6%
COc1ccc(CN(C)C(=O)c2cccc(S(=O)(=O)N3CCN(c4ccccc4)CC3)c2)c(OC)c1OC | -28% | ? | 8.9µM*
CCCCc1nc2cc(C(=O)NCc3cn(C)nc3C)ccc2o1 | -6% | i | 13µM*
CCOC(=O)/C=c1/s/c(=C\c2c(OC)ccc3ccccc23)c(=O)n1CC(=O)NCC1CCCO1 (stereo not drawn) | -20% | ? | ?
Fc1cccc(F)c1/C=N/Nc1ccccn1 | . | . | -5%
Cn1c(-c2ccc(Cl)cc2)cnc1NCc1cc2c(cc1[N+](=O)[O-])OCO2 | -17% | -5% | ?
CC1(C)Cc2c(sc(NC(=O)COc3ccccc3)c2C#N)C(C)(C)N1 | -24% | -10% | 13µM*
Cc1ccc(/C=C2/SC(=S)N(CCC(=O)N3CCOCC3)C2=O)cc1 | -5% | ? | -25%
O=C(c1ccc(Cl)c(S(=O)(=O)N2CCCCCC2)c1)N1CCN(c2ccccn2)CC1 | ? | ? | 7.1µM*
CCOc1ccccc1NC(=O)CC(c1ccc(F)cc1)N1Cc2ccccc2C1=O (stereo not drawn) | -2% | -9% | .
COc1cc(/C=N/NC(=O)CCN2CCN(C(c3ccccc3)c3ccccc3)CC2)ccc1O | -29% | -30% | 4.5µM*
COc1ccc(/C=N/NC(=O)Nc2cccc3nsnc23)cc1OC | -12% | i | 5.6µM*
Cc1nc(C(F)(F)F)ccc1C(=O)Nc1ccccc1N1CCOCC1 | . | . | -1%
CCOC(=O)c1ccc(S(=O)(=O)N2CCN(Cc3cc4c(cc3O)OCO4)CC2)cc1 | ? | ? | 37%
COc1cc(NC(=O)c2ccc(C)cc2)c(OC)cc1NC(=O)CN1CCCCC1 | -30% | -5% | ?
COc1ccc(CCC(=O)N2CCN(c3ccc([N+](=O)[O-])cc3)CC2)cc1OC | -18% | -9% | 32µM*
Cc1ccc2c(c1)N(CCC(=O)NCc1ccccc1Cl)C(=O)CO2 | -2% | 2% | .
Cc1c(CCCN)c2ccccc2n1Cc1ccccc1 | -26% | ? | 11µM*
COc1ccc(-n2cnnc2SCC(=O)NC2CCCCC2)cc1 | -22% | i | -9%
C/C(=N\Nc1cccc2cccnc12)c1ccccc1O | -4% | ? | 10%
Cc1ccc(NC(=O)c2ccc(Nc3c([N+](=O)[O-])cc([N+](=O)[O-])cc3[N+](=O)[O-])cc2)cc1 | ? | -23% | 10µM*
Cc1ccc(C(=O)N2CCN(c3ccc(NC(=S)NC(=O)c4cccs4)cc3)CC2)cc1 | -28% | ? | 2.2µM*
O=C(NCCc1ccccn1)C1CC12CCN(C(=O)c1c(F)cccc1Cl)CC2 (stereo not drawn) | -4% | 1% | .
SMILES | VACV Venus inh | Vaccinia mCherry | HCV inhibitor
CCN(CC)C(=O)c1oc2ccc(S(=O)(=O)N3CCCCCC3)cc2c1C | -16% | -1% | 25µM*
C[C@H]1CCCCO[C@H](CN(C)Cc2ccccc2)[C@@H](C)CN([C@@H](C)CO)C(=O)c2cc(NC(=O)CCC(F)(F)F)ccc2O1 | -16% | i | .
CCCN(CCC)CCNC(=O)c1cc2c(=O)n(CC)c3ccccc3c2s1 | -8% | i | ?
C=C1C=C(C(F)F)n2ncc(C(=O)NCc3ccccc3)c2N1 | -17% | -1% | .
CCCCS(=O)(=O)CC(COc1ccccc1)OC(=O)c1ccccc1 (stereo not drawn) | 7.9µM* | . | -1%
COc1cc(NC(=O)c2ccc3c(c2)OCO3)ccc1NC(=O)C(C)C | . | . | -19%
COc1nc(Oc2ccc(=O)n(-c3ccccc3)n2)nc(N(C)C)n1 | -3% | -2% | .
Cc1ccc(Cl)cc1N(CC(=O)Nc1cccc(N(C)S(C)(=O)=O)c1)S(C)(=O)=O | -14% | -23% | -7%
COc1ccc(Cl)cc1C(=O)NNC(=O)COC(=O)CC(NC(C)=O)c1ccccc1 (stereo not drawn) | -11% | i | 23%
Cc1ccc(CNC(=O)c2cccc(Nc3nc4ccccc4n4nnnc34)c2)cc1 | 7.9µM* | 6.3µM* | .
O=C(CN1CCCC1)Nc1nc(-c2ccc(Cl)cc2)cs1 | -9% | -18% | .
CCOC(=O)Cc1csc(SCC(=O)Nc2cc(Cl)ccc2Oc2ccccc2)n1 | -28% | . | 10µM*
COCCN(C(=O)COc1ccccc1C#N)c1c(N)n(Cc2ccccc2)c(=O)[nH]c1=O | 8% | i | ?
